From PubChem BioAssay
Only some compounds are listed: those with a hit (about 6.1% of all), similar ones and a draw of the others.
ERG-DNA inh: qHTS for Small Molecule Inhibitors of the ERG Ets/DNA interaction. Transcriptional regulator ERG (Homo sapiens), P11308. fluorescence polarization, His-ERG Ets domain / labelled DNA. Potency, µM (titrated, usually from 76.9 µM), usual class: inhibitors. hit rate 0.028% among 370,000; active means well fitted inhibition curve with a large enough effect in the polarisation, with a control signal flat; inconclusive means small, poorly fitted or top-dose-only effect, or effect the other way, or a change in a side signal; inactive means no such curve, though single readings can be large or run the other way; the % refers to the polarisation;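 further: polarization taken with two DNA probes labelled with fluorescein and Texas red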
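His-tagged ERG Ets domain (1 uM in the protein solution; 300mM KCl, 50mM Tris-HCl, 1mM EDTA, 1mM DTT, pH 7.5) received compound, then a probe mix of 5 nM fluorescein-DNA and 100nM Texas-615-DNA. Fluorescence polarization was read for both dyes.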
D1 antagonist: Antagonist of Human D 1 Dopamine Receptor: qHTS. HEK293 TREx D1 cells, calcium flux, dopamine EC80; stronger effect = lower value. hit rate 3.2% among 360,000. activity change, negative = inhibition, % at 10 µM. D(1A) dopamine receptor (Homo sapiens), P21728; in the data active means activity change below about -30%
Target sequence (P21728 whole entry, looked up): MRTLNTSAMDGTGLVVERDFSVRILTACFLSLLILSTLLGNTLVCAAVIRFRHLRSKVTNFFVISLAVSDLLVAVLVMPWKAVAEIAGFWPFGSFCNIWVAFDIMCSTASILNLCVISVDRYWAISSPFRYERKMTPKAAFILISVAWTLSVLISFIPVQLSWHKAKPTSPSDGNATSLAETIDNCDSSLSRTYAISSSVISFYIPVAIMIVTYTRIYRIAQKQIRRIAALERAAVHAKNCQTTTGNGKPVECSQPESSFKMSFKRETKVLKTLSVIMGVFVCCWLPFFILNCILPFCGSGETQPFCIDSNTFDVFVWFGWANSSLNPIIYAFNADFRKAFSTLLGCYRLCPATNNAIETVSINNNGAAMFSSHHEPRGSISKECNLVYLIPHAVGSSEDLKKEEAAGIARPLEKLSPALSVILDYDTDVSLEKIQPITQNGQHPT
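Tetracycline-induced HEK293 Trex D1 cells, force-coupled to calcium, dye-loaded; compounds added and read 180 s, then EC80 dopamine added and calcium flux tracked kinetically another 180 s.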
D1 potentiator: Potentiators of Human D1 Dopamine Receptor: qHTS; D(1A) dopamine receptor (Homo sapiens), P21728; HEK293 TREx D1 cells, calcium flux, dopamine EC20 potentiation; potentiation, % at 10 µM; hit rate 0.036% among 360,000; AID 504651, 2011; in the data active means potentiation above about 30%
D3 antag: qHTS of D3 Dopamine Receptor Antagonist: qHTS; max response, negative = inhibition, %; D(3) dopamine receptor (Homo sapiens), P35462; hit rate 2.5% among 360,000; D3R cells, DiscoveRx beta-arrestin luminescence, antagonist mode; stronger effect = lower value; in the data active means max response below about -50%; inconclusive means no clear call, values can overlap the other calls
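Cells plated overnight at 1500 cells/well, then exposed to library compounds with dopamine controls for 90 minutes at 37 degrees C. DiscoveRx reagent added for 30–60 minutes at room temperature; luminescence read, quantitative HTS format.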
D1 agonist: Allosteric Agonists of the Human D1 Dopamine Receptor: qHTS; D(1A) dopamine receptor (Homo sapiens), P21728; HEK293 T-REx D1 cells, calcium flux, agonist mode; activation, % at 2 µM; hit rate 1% among 360,000; in the data active means activation above about 30%
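Tetracycline-induced HEK293 TREx D1 cells, force-coupled to calcium signalling, were dye-loaded with a no-wash calcium kit. Compound was pin-added after a 10 s baseline. Fluorescence was read kinetically at 1 cycle/s for 180 s, with calcium rises flagged as agonism.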
DRD3 agonist: qHTS of D3 Dopamine Receptor Agonist: qHTS; hit rate 0.58% among 410,000; D3R DiscoveRx beta-arrestin cells, luminescence, 90 min; D(3) dopamine receptor (Homo sapiens), P35462; max activation, %; in the data active means max activation above about 30%
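Agonist-mode cell screen: cells plated at 1500/well and incubated overnight at 37 °C, then exposed to library compounds for 90 min at 37 °C. Detection reagent was added for 30–60 min at room temperature, and luminescence was read.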
Hits are given with their value; n = inactive; u = inconclusive; x = no result shown; ! = a repeat was not active.

SMILES	ERG-DNA inh	D1 antagonist	D1 potentiator	D3 antag	D1 agonist	DRD3 agonist
CCOc1ccccc1NC1=CC(=O)CC(c2ccccc2)C1 (stereo unspecified)	n	-31	n	n	n	n
CC(=O)Nc1cc(C(=O)NCc2ccccc2)ccc1Sc1ccc(C)cc1	n	n	n	x	n	n
O=C1c2ccccc2C(=O)N1CCc1csc(-c2ccccc2)n1	n	n	n	n	n	n
OC1(c2ccc(F)cc2)CCN(Cc2cccnc2)CC1	n	n	n	-61	n	n
c1ccc(C2(Cn3ccc4ccccc43)OCCO2)cc1	n	n	n	n	n	71
O=C(NCc1ccc2c(c1)OCO2)Nc1cccc(Cl)c1	n	-41.2	n	n	n	n
Cc1cc(NC(=O)Nc2ccc(C)c(C)c2)no1	n	n	n	n	n	n
Cc1nc2ccn(Cc3ccco3)c(=O)c2cc1C(=O)Nc1ccc(F)cc1	n	n	n	x	n	n
Cc1nc2ncnn2c(C)c1CCC(=O)NCCCN1CCN(c2cccc(Cl)c2)CC1	n	n	n	-52	n	n
Cc1ccc(-c2nc(C(=O)N3CCN(c4ccccc4)CC3)c3n2CCCCC3)cc1	n	n	n	x	n	n
Cc1ccccc1OCC(O)CN1CCC(C)CC1 (stereo unspecified)	n	n	n	-60	n	n
CC(C)CN(C(=O)CN1CCN(S(=O)(=O)c2ccc3ccccc3c2)CC1)c1c(N)n(CC(C)C)c(=O)[nH]c1=O	n	-88	n	n	n	n
CCc1ccccc1Nc1nn2c(=O)c3ccc(C(=O)NC4CCC(C)CC4)cc3nc2s1 (stereo unspecified)	n	n	n	x	n	n
Cc1cc(Cl)c(OCCCSc2nc(C)cc(=O)[nH]2)c(Br)c1	n	n	n	n	n	41.4
COc1nc(OC/C(N)=N/O)nc(N2CCOCC2)n1	n	n	n	n	n	n
COc1ccc(C(OCC(O)CNC(C)c2ccccc2)c2ccc(OC)cc2)cc1 (stereo unspecified)	n	n	n	n	n	n
NC(N)=Nc1nc(CCN2C(=O)c3ccccc3C2=O)cs1	n	x	x	n	x	47.9
COc1ccc(NC(=O)CSc2nccn2Cc2ccccc2)c(OC)c1	n	-36	n	n	n	n
CCOC(=O)N1CCC(NC(=O)c2cc(C)c3c(C)nn(-c4ccccc4)c3n2)CC1	n	n	n	n	n	46
CCC(c1nc2ccccc2[nH]1)n1c(-c2ccnc(Cl)c2)nc2ccccc21 (stereo unspecified)	x	x	x	-75	x	n
S=C(NCc1cccnc1)Nc1ccc(Cl)c(Cl)c1	x	-46	n	n	n	n
O=C(NCc1cccnc1)c1ccc(COc2ccc(Cl)cc2)cc1	n	-31.9	n	n	n	n
CCCCC1(C)Cc2ccccc2C(=S)N1 (stereo unspecified)	n	n	n	-50	n	n
N#Cc1ccc(C(=O)Nc2nnc(-c3cccs3)o2)cc1	n	n	n	n	n	n
O=C(Nc1ncc(C(F)(F)F)cc1Cl)c1ccc(S(=O)(=O)N2CCOCC2)cc1	n	n	n	n	n	n
SMILES	ERG-DNA inh	D1 antagonist	D1 potentiator	D3 antag	D1 agonist	DRD3 agonist
CCc1ccc(S(=O)(=O)Nc2ccc3oc(C)c(C(=O)OCCOC)c3c2)cc1	n	-43	n	x	n	n
Cc1[nH]c2ccccc2c1/C=N/NC(=O)c1cccc(F)c1	n	-66	n	u	n	n
O=C(NCC1CC1)C1Cc2c(-c3cccc(F)c3)ccnc2O1 (stereo unspecified)	x	x	x	n	x	n
CC(C)n1cc(/C=C/c2cc[n+](C)cc2)c2ccccc21	n	n	n	n	88.4	n
Cc1nc2nc(C)n(CCN3CCOCC3)c(=O)c2c(-c2cccc([N+](=O)[O-])c2)c1C(=O)CCCCCCCCCCN1CCC(c2ccccc2)(c2ccccc2)CC1	n	x	x	-93	x	n
Cc1ccccc1CNC(=O)Cn1nc(C)c2nn(-c3ccc(Cl)cc3)c(C)c2c1=O	n	n	n	x	n	n
CSc1ccc(CNC(=O)c2cc3c(=O)n(Cc4ccco4)ccc3nc2C)cc1	n	n	n	x	n	n
COc1ccc(N2CCN(CCCNC(=O)c3ccc(CS(=O)(=O)c4ccc(OC)cc4)o3)CC2)cc1	n	n	n	n	n	n
NC(=O)c1cccn1Cc1cccc(Cl)c1	n	n	n	n	n	n
CCOC(=O)NC(NCc1ccccc1)(C(F)(F)F)C(F)(F)F	n	n	n	n	n	n
Cc1ccc(C)c(N2CCN(C(=O)C(Cc3ccccc3)n3cccc3)CC2)c1 (stereo unspecified)	n	-53	x	n	n	n
Cn1ccnc1SCC(=O)Nc1cccc2ccccc12	n	-34	n	n	n	n
O=C(NNS(=O)(=O)c1ccc(F)cc1)c1sccc1-n1cccc1	n	n	n	n	n	n
CN1CCN(CCCCOc2ccc(Br)cc2)CC1	n	n	n	n	n	n
COCCN=c1scc(-c2ccco2)n1/N=C/c1ccc(O)c(O)c1O	n	n	n	n	n	117
Cc1ccc(OCCNCc2ccccc2)c(C)c1	n	n	n	-69.9	n	n
C=CCOc1nc(-c2ccccc2Cl)nc2ccccc12	n	n	n	n	n	n
Cc1ccccc1-c1nc(CS(=O)(=O)CC(=O)NCCc2ccccc2)c(C)o1	n	-31!	n	n	31!	n
CN1C(=O)/C(=C/c2cc(N=Nc3ccccc3)ccc2O)SC1=S	n	n	n	-135	n	n
O=C(N/N=C/c1cn(Cc2cccc(F)c2)c2ccccc12)c1cc(O)cc(O)c1	n	n	n	n	n	n
O=C(COC(=O)/C=C/c1ccccc1Cl)NC(=O)Cc1ccccc1	n	n	n	n	n	n
Cc1nc2c(-c3ccc(F)cc3)c(C)nn2c(C)c1CCC(=O)NCc1ccc(F)cc1	n	n	n	x	n	n
NC(=O)c1nsc(C(=O)N(c2ccc(Cl)cc2)C(C(=O)NCC2CCCO2)c2cccs2)c1N (stereo unspecified)	n	-33	n	n	n	n
Clc1cccc(Nc2ncnc3c2cnn3-c2ccccc2)c1	n	-55.2	n	n	n	n
CCn1c(N2CCN(S(=O)(=O)c3ccc(F)cc3)CC2)nc2ccccc21	n	n	n	n	n	n
